What all share (format): functional
Assay [1] has as its target Solute carrier family 2, facilitated glucose transporter member 1 (Homo sapiens) (UniProt P11166). In words: ST_JUDE_LEISH: Cytotoxicity at 2uM final concentration against transgenic Leishmania Mexicana promastigotes LmGLUT1 that are glucose transport deficient and complemented with the human glucose transporter GLUT1. Activity is measured by DNA content using SYBR green in vitro.

Assay [2] has as its target Hexose transporter 1 (Plasmodium falciparum) (UniProt O97467). In words: ST_JUDE_LEISH: Cytotoxicity at 2uM final concentration against transgenic Leishmania Mexicana promastigotes LmPfHT that are glucose transport deficient and complemented with the Plasmodium falciparum hexose transporter. Activity is measured by DNA content using SYBR green in vitro.
Assay [3] has as its target Glucose transporter (Leishmania mexicana) (UniProt O61059). Description: ST_JUDE_LEISH: Cytotoxicity at 2uM final concentration against transgenic Leishmania Mexicana promastigotes LmGT2 that are glucose transport deficient and complemented with the L. Mexicana glucose transporter 2. Activity is measured by DNA content using SYBR green in vitro.

The term inhibition denotes the relative decrease from the control value, in per cent.

Sequence of Solute carrier family 2, facilitated glucose transporter member 1 (Homo sapiens) (P11166 whole entry): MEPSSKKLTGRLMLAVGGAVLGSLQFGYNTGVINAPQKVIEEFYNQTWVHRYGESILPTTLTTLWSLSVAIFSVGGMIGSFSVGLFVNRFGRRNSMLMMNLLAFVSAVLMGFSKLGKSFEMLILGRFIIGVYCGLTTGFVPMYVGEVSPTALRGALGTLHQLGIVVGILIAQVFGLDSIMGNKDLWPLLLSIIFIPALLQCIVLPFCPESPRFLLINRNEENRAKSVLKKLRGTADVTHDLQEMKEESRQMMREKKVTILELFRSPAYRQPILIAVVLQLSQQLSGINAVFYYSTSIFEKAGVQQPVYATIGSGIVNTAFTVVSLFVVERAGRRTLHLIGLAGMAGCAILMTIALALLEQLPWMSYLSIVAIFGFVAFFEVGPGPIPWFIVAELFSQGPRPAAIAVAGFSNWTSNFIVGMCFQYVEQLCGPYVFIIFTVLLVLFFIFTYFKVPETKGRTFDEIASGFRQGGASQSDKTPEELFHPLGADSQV

`O=C(Nc1cc(Cl)cc(Cl)c1)c1cc(Cl)c(=O)n(Cc2ccc(Cl)cc2)c1`: the inhibition in assay [1] was 3%; in assay [2] it was 5.94%; in assay [3] it was -0.15%.

Consider `Nc1ncc(-c2ccc(F)cc2)c2ccc(-c3cccc(F)c3)cc12`, for which the figures for the inhibition in assay [1], in assay [2] and in assay [3] were 5.19%, 5.19% and 2.72%, respectively.

In the case of `O=C(NC1CCN(c2ncc(C(F)(F)F)cc2Cl)CC1)c1cccs1`, the inhibition in assay [1] was -1.13%; in assay [2], -1.85%; in assay [3] it was -3.08%.

Turning to `Cc1ccccc1CNc1noc(-c2c(-c3ccccc3)noc2C)n1`, the inhibition was -2.97% in assay [1], 2.16% in assay [2] and 6.28% in assay [3].

Consider `CC(=O)Nc1ccc(C2NC(=O)NC(c3ccccc3)=C2c2nc3ccccc3s2)cc1` (stereo unspecified), for which the inhibition was determined as 3.15% in assay [1], 0.83% in assay [2] and 2.69% in assay [3].

For `Cc1cc(=O)c(-c2ccc(Oc3cccc(Cl)c3)cc2)c(C)[nH]1`, the inhibition is 6.01% in assay [1], 5.62% in assay [2] and 2.24% in assay [3].

Take `Cc1[nH]c(C)c(-c2ccc(CCc3ccc(F)cc3F)cc2)c(=O)c1Br`: the inhibition in assay [1] is -0.51%; in assay [2], -1.51%; in assay [3] it was -2.17%.

The record behind these values is ChEMBL document CHEMBL3433997, “St. Jude Leishmania screening dataset” (2016).
